The results in this text go back to PubChem BioAssay (NCATS).

The subject of one experiment is CP185. Description: qHTS profiling for inhibitors of Plasmodium falciparum proliferation (AID 504749). Note: nearly all actives have a fitted effect of over 60% in size. Note: potency is the fitted concentration of half-maximal effect. To be noted: P. falciparum in erythrocytes, SYBR Green DNA, 72 h; series mostly up to 12.8 µM. In short, it runs like this:
(§1)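 SYBR Green fluorescence of parasite DNA, read after lysis and overnight dark incubation, measured growth over 72 h in erythrocyte culture at 0.3% parasitemia and 2.5% hematocrit. Data normalised to DMSO and 0.29 uM artemisinin, with plate-drift correction.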

The subject of the next experiment is CP194. The description is as above. To be noted: P. falciparum in erythrocytes, SYBR Green DNA, 72 h; series mostly up to 12.8 µM. The procedure, abridged:
as §1

The subject of a further experiment is CP201. The description is as above. The note with it: P. falciparum in erythrocytes, SYBR Green DNA, 72 h; series mostly up to 12.8 µM. In short, it runs like this:
as §1

Another experiment has as its system CP203. Described as above. To be noted: P. falciparum in erythrocytes, SYBR Green DNA, 72 h; series mostly up to 12.8 µM. In short, it runs like this:
as §1

A further experiment relates to CP237. The description is as above. The note with it: P. falciparum in erythrocytes, SYBR Green DNA, 72 h; series mostly up to 12.8 µM. In short, it runs like this:
as §1

In the next experiment the test system is CP265. Described as above. To be noted: P. falciparum in erythrocytes, SYBR Green DNA, 72 h; series mostly up to 12.8 µM. The procedure, abridged:
as §1

The next experiment deals with CP268. Described as above. To be noted: P. falciparum in erythrocytes, SYBR Green DNA, 72 h; series mostly up to 12.8 µM. In short, it runs like this:
as §1

In a further experiment the test system is CP286. Described as above. To be noted: P. falciparum in erythrocytes, SYBR Green DNA, 72 h; series mostly up to 12.8 µM. The procedure, abridged:
as §1

For the next experiment, the system named is CP291. The experiment is described as above. The note with it: P. falciparum in erythrocytes, SYBR Green DNA, 72 h; series mostly up to 12.8 µM. In short, it runs like this:
as §1

In a further experiment the test system is CP325. The experiment is described as above. To be noted: P. falciparum in erythrocytes, SYBR Green DNA, 72 h; series mostly up to 12.8 µM. In short, it runs like this: as §1
The next experiment concerns DIV14. Described as above. To be noted: P. falciparum in erythrocytes, SYBR Green DNA, 72 h; series mostly up to 12.8 µM. The procedure, abridged: as §1
The test system of another experiment is DIV17. Described as above. The note with it: P. falciparum in erythrocytes, SYBR Green DNA, 72 h; series mostly up to 12.8 µM. In short, it runs like this:
as §1

Another experiment deals with DIV30. The experiment is described as above. To be noted: P. falciparum in erythrocytes, SYBR Green DNA, 72 h; series mostly up to 12.8 µM. In short, it runs like this:
as §1

A further experiment deals with Dd2. Described as above. The note with it: P. falciparum in erythrocytes, SYBR Green DNA, 72 h; series mostly up to 12.8 µM. In short, it runs like this: as §1
In a further experiment the test system is HB3. The experiment is described as above. To be noted: P. falciparum in erythrocytes, SYBR Green DNA, 72 h; series mostly up to 12.8 µM. The procedure, abridged:
as §1

Another experiment concerns ICS. The experiment is described as above. The note with it: P. falciparum in erythrocytes, SYBR Green DNA, 72 h; series mostly up to 12.8 µM. The procedure, abridged:
as §1

The test system of another experiment is P93_24. The experiment is described as above. To be noted: P. falciparum in erythrocytes, SYBR Green DNA, 72 h; series mostly up to 12.8 µM. In short, it runs like this: as §1
The subject of a further experiment is PAD. The experiment is described as above. To be noted: P. falciparum in erythrocytes, SYBR Green DNA, 72 h; series mostly up to 12.8 µM. In short, it runs like this: as §1
The next experiment concerns TAB113. The description is as above. To be noted: P. falciparum in erythrocytes, SYBR Green DNA, 72 h; series mostly up to 12.8 µM. In short, it runs like this:
as §1

Experiment [1] has as its target Luciferin 4-monooxygenase (Photinus pyralis) (UniProt P08659). Description: Biochemical firefly luciferase enzyme assay for NPC (AID 624030).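 Note: purified P. pyralis luciferase at 10 nM with luciferin and ATP substrate; nearly all actives have a fitted effect of over 70% in size.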 The procedure, abridged: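 Direct inhibition of firefly luciferase enzyme (10 nM final, 50 mM Tris Acetate) assessed by luminescence within 5 minutes. Percent activity scaled between DMSO and PTC124 positive control, with concentration-effect curves classified by fit quality and response.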

Molecules are shown by their SMILES. Records with an inconclusive call do not appear. The source made the active and inactive calls. Calls come from the whole dose curve; as a rule, active = well fitted inhibition curve with a large enough effect; inconclusive = small, poorly fitted or top-dose-only effect; inactive = flat fitted curve, though single readings scatter.

Chain of Luciferin 4-monooxygenase (Photinus pyralis) (P08659 whole entry, looked up): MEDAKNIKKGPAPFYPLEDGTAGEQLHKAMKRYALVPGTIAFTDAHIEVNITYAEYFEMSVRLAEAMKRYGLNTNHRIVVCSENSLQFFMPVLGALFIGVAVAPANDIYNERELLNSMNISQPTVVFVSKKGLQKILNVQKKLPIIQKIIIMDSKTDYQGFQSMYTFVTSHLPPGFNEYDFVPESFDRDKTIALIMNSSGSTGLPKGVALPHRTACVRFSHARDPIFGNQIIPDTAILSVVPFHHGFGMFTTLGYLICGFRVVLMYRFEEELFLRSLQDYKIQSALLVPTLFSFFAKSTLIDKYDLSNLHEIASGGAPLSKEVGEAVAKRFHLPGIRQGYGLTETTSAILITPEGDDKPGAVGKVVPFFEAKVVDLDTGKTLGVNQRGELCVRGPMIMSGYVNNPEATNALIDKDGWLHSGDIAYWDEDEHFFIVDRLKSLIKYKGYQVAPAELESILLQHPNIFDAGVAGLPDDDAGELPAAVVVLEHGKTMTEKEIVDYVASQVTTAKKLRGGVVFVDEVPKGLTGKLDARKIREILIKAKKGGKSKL

For `O=C(NC[C@@H](O)CO)c1c(I)c(C(=O)NC[C@@H](O)CO)c(I)c(N(CCO)C(=O)CO)c1I`, the Potency result in the experiment on CP185, in the experiment with CP194, with CP201, in the experiment on CP203, in the experiment with CP237 and with CP265 was “inactive” throughout. Further, the Potency result in the experiment on CP268, in the experiment on CP286, in the experiment with CP291, with CP325, with DIV14 and in the experiment on DIV17 was “inactive” throughout. For the same compound, the Potency result in the experiment with DIV30, in the experiment with Dd2, in the experiment on HB3, in the experiment with ICS, in the experiment with P93_24 and with PAD was “inactive” in each case. In the experiment on TAB113, the Potency result is “inactive”.

As for `COc1cc2nc(N3CCN(C(=O)[C@@H]4CCCO4)CC3)nc(N)c2cc1OC`, the Potency entry (in [1]; in the experiment on CP185; with CP194; in the experiment with CP201; with CP203; with CP237) was “inactive” in each case. The Potency result with CP265, in the experiment with CP268, with CP286, with CP291, with CP325 and in the experiment on DIV14 was “inactive” in each case. For the same compound, the Potency result with DIV17, in the experiment with DIV30, in the experiment on Dd2, in the experiment on HB3, in the experiment with ICS and in the experiment on P93_24 was “inactive” in each case. Further, the Potency entry in the experiment with PAD and in the experiment on TAB113 was “inactive” each time.

For the compound `CCC(=O)O[C@@H]1[C@H](C)O[C@H](O[C@H]2[C@@H](N(C)C)[C@H](O)[C@@H](O[C@@H]3[C@@H](CC=O)C[C@@H](C)[C@@H](O)/C=C\C=C/C[C@@H](C)OC(=O)C[C@@H](OC(=O)CC)[C@H]3OC)O[C@H]2C)C[C@]1(C)O`, the Potency result (in [1]; in the experiment with DIV14; in the experiment with DIV30; with HB3; with PAD; in the experiment on TAB113) was “inactive” each time. For the same compound, the Potency in the experiment with Dd2 is 3.16 µM (active).

On to `CC(C)(C)NC[C@H](O)COc1cccc2c1CCC(=O)N2`, for which the Potency result (in experiment [1]; with CP185; with CP194; in the experiment on CP201; in the experiment on CP203; in the experiment with CP237) was “inactive” throughout. Also, the Potency entry in the experiment on CP265, with CP268, in the experiment with CP286, in the experiment with CP291, in the experiment on CP325 and with DIV14 was “inactive” throughout. Further, the Potency result in the experiment on DIV17, in the experiment with DIV30, in the experiment with Dd2, with HB3, in the experiment on ICS and in the experiment on P93_24 was “inactive” throughout. For the same compound, the Potency result in the experiment with PAD and in the experiment on TAB113 was “inactive” in each case.

Consider `C=CCOc1ccccc1OC[C@H](O)CNC(C)C`, for which the Potency result in the experiment with CP185, with CP194, with CP201, in the experiment on CP203, in the experiment with CP265 and in the experiment on CP268 was “inactive” each time. For the same compound, the Potency entry in the experiment on CP286, in the experiment with CP291, with CP325, in the experiment with DIV14, in the experiment with DIV17 and in the experiment on DIV30 was “inactive” each time. Moreover, the Potency result with HB3, with ICS, in the experiment with P93_24, in the experiment on PAD and in the experiment on TAB113 was “inactive” in each case. For the same compound, in the experiment on CP237, the Potency is 3.16 µM (active).

`NC(=O)N[C@H]1NC(=O)NC1=O`: the Potency result (in experiment [1]; with CP185; in the experiment on CP194; in the experiment with CP201; in the experiment with CP203; with CP237) was “inactive” throughout. The Potency entry in the experiment with CP265, in the experiment with CP268, in the experiment on CP286, in the experiment with CP291, in the experiment on CP325 and in the experiment on DIV14 was “inactive” each time. Moreover, the Potency entry in the experiment with DIV17, in the experiment on DIV30, with Dd2, with HB3, in the experiment on ICS and with P93_24 was “inactive” throughout. For the same compound, the Potency entry in the experiment on PAD and with TAB113 was “inactive” each time.

In the case of `C[C@H](Oc1ccccc1)C(=O)N[C@@H]1C(=O)N2[C@@H]1SC(C)(C)[C@@H]2C(=O)O`, the Potency entry in the experiment with CP185, in the experiment with CP194, with CP201, with CP203, with CP237 and in the experiment with CP265 was “inactive” in each case. The Potency entry in the experiment on CP268, in the experiment on CP286, in the experiment on CP291, in the experiment on CP325, in the experiment with DIV14 and in the experiment on DIV17 was “inactive” throughout. Moreover, the Potency entry in the experiment on DIV30, in the experiment with Dd2, with HB3, with ICS, in the experiment with P93_24 and in the experiment with PAD was “inactive” in each case. Moreover, the Potency entry in the experiment on TAB113 was “inactive”.

Regarding `COc1ccc(C[C@@](C)(N)C(=O)O)cc1OC`, the Potency entry (in [1]; in the experiment with CP185; in the experiment with CP194; in the experiment on CP201; in the experiment with CP203; in the experiment on CP237) was “inactive” each time. Moreover, the Potency entry in the experiment with CP265, with CP268, with CP286, in the experiment with CP291, with CP325 and in the experiment with DIV14 was “inactive” each time. In addition, the Potency entry with DIV17, with DIV30, with Dd2, in the experiment with HB3, in the experiment on ICS and in the experiment on P93_24 was “inactive” in each case. Besides, the Potency result with PAD and with TAB113 was “inactive” in each case.

For the compound `C=CCN1C(=CCO)[C@H]2C[C@H]3[C@@H]1CC[C@@]31c3ccccc3N3C=C4[C@@H]5N(/C=C/2[C@H]31)c1ccccc1[C@]51CC[C@H]2[C@H]1C[C@@H]4/C(=C/CO)N2CC=C`, the Potency result (in [1]; with CP185; in the experiment on CP194; with CP201; in the experiment with CP203; in the experiment on CP237) was “inactive” throughout. The Potency result in the experiment with CP265, in the experiment on CP268, in the experiment with CP286, in the experiment on CP291, in the experiment on CP325 and with DIV14 was “inactive” in each case. The Potency entry in the experiment with DIV17, in the experiment with DIV30, with Dd2, in the experiment with HB3, in the experiment on ICS and in the experiment with P93_24 was “inactive” throughout. For the same compound, the Potency result with PAD and with TAB113 was “inactive” each time.

`CO[C@H]1[C@H](O[C@H]2O[C@@H](C)[C@@H](O[C@@H]3C[C@](C)(O)[C@H](OC(=O)CC(C)C)[C@H](C)O3)[C@@H](N(C)C)[C@@H]2O)[C@@H](CC=O)C[C@@H](C)[C@@H](O)/C=C\C=C/C[C@@H](C)OC(=O)C[C@H]1OC(C)=O`: the Potency in the experiment on Dd2 is 1.41 µM (active). Besides, the Potency entry with TAB113 was “inactive”.

Regarding `NS(=O)(=O)c1cc2c(cc1Cl)N[C@@H](CC1CCCC1)NS2(=O)=O`, the Potency entry (in experiment [1]; in the experiment on CP185; in the experiment on CP194; in the experiment with CP201; in the experiment on CP203; in the experiment on CP237) was “inactive” in each case. Moreover, the Potency entry in the experiment on CP265, with CP268, in the experiment on CP286, with CP291, with CP325 and in the experiment on DIV14 was “inactive” throughout. Further, the Potency result in the experiment on DIV17, in the experiment with DIV30, in the experiment with Dd2, in the experiment on HB3, in the experiment on ICS and in the experiment on P93_24 was “inactive” throughout. Moreover, the Potency result in the experiment with PAD and in the experiment on TAB113 was “inactive” throughout.

Regarding `CC(=O)N(C[C@@H](C)C(=O)O)c1c(I)cc(I)c(N)c1I`, the Potency result (in experiment [1]; with CP185; in the experiment on CP237; in the experiment on CP265; with CP286; with Dd2) was “inactive” throughout. Further, the Potency entry in the experiment on HB3, in the experiment on ICS, with P93_24, with PAD and with TAB113 was “inactive” in each case.
